High-throughput results as filed in PubChem BioAssay.
Shown are actives, neighbours in structure and some others; about 18% of the full set was active somewhere.
Gal4-VP16 FLuc: VP16 counterscreen qHTS for inhibitors of ROR gamma transcriptional activity; Potency, µM (top dose mostly 53.6 µM), actives largely listed as inhibitors; Drosophila S2 Gal4-VP16 UAS-luciferase, luminescence, 20 h; 310,000 compounds, 3.5% hits;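 further: Gal4-VP16 expression switched on by copper sulfate through the metallothionein promoter; nearly all actives have a fitted effect of over 50% in size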
IL1B secr inh: qHTS for Inhibitors of Inflammasome Signaling: IL-1-beta AlphaLISA Primary Screen; activity change, % at 57.5 µM; THP-1 LPS/ATP IL-1B secretion, AlphaLISA, 16 h; stronger effect = lower value; 360,000 compounds, 4.7% hits; in the data active means activity change below about -50%; inconclusive means mostly about -30% to -49%
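Secreted IL-1B measured by AlphaLISA bead assay after 16 h compound exposure of THP-1 cells; compounds (final up to 57.5 uM) added 1 h before LPS (250 ng/mL) and ATP (1.25 mM) stimulation; lower signal means less secretion.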
RORgamma inh: qHTS for inhibitors of ROR gamma transcriptional activity; 310,000 compounds, 5.4% hits; Nuclear receptor ROR-gamma (Mus musculus), P51450; Drosophila S2 Gal4-RORgamma UAS-luciferase reporter, 20 h; Potency, µM (series often up to 53.6 µM), hits mostly inhibitors; further: nearly all actives have a fitted effect of over 60% in size
Target sequence (P51450 whole entry, looked up, the tested form may be a part): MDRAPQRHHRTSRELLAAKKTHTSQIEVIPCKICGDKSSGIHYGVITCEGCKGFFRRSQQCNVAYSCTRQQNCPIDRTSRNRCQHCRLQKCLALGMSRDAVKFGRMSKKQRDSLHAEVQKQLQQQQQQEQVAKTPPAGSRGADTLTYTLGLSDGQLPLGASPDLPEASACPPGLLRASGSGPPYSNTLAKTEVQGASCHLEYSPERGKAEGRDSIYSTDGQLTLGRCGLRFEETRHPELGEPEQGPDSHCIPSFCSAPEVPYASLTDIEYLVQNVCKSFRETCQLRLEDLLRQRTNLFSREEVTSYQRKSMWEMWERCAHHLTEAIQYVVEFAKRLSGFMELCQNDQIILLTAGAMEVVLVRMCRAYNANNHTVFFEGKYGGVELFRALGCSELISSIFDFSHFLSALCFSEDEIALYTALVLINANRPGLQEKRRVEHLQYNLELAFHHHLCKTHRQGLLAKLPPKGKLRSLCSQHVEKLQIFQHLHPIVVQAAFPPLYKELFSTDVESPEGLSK
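Compounds are pin-transferred onto Drosophila Schneider cells expressing a copper-inducible Gal4–ROR gamma transactivation domain fusion. After 1 hr, copper sulfate is added to 700 uM final; luciferase is read 20 hr later.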
LDHA block: qHTS assay for inhibitors of human lactate dehydrogenase; purified LDHA, NADH/diaphorase-resazurin fluorescence; stronger effect = lower value; 480,000 compounds, 0.15% hits; L-lactate dehydrogenase A chain (Homo sapiens), P00338; activity change, % (values are at about 110 or 230 µM); in the data active means activity change below about -30%; inconclusive means mostly about -25% to -30%
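LDH5 2 nM; NADH 0.06 mM, pyruvate 0.2 mM; 200 mM Tris pH 7.4, EDTA, Tween-20; 5 min RT. Detection: diaphorase 0.133 mg/mL + resazurin 37 µM, fluorescence ex540/em590 at 0 and 20 min; normalized to enzyme-free and DMSO wells.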
DT40 TDP1 CPT: qHTS for Inhibitors of human tyrosyl-DNA phosphodiesterase 1 (TDP1): qHTS in cells in presence of CPT. chicken DT40 Tdp1-/-;hTDP1 cells + 20 nM CPT, ATP luminescence, 48 h. Potency, µM (highest dose often 46.2 µM), actives largely listed as inhibitors. 420,000 compounds, 12% hits. AID 686979, 2013; further: nearly all actives have a fitted effect of over 55% in size
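Chicken DT40 Tdp1-/- cells stably complemented with human TDP1 were seeded at 400 cells/well in medium containing 20 nM camptothecin, exposed to pin-transferred compounds, and grown at 37 °C for at least 48 hr. Viability was read as ATP luminescence.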
TDP1 cell noCPT: qHTS for Inhibitors of human tyrosyl-DNA phosphodiesterase 1 (TDP1): qHTS in cells in absence of CPT; Potency, µM (doses to about 46.2 µM), most hits filed as inhibitors; 420,000 compounds, 15% hits; AID 686978, 2013; DT40 Tdp1-/- hTDP1 cells, no CPT, ATP luminescence, 48 h; further: nearly all actives have a fitted effect of over 55% in size
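Growth kinetics read by CellTiter-Glo luminescence after ≥48 hr at 37 °C. Cells: DT40 Tdp1-/- stably carrying human TDP1, 400 per well, compound exposure in the absence of CPT (DMSO vehicle).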
Hits are given with their value; i = inactive; ? = inconclusive; nt = no result shown. Unless noted, the call rests on the fitted dose curve; in most records, active means well fitted curve in the direction sought with a large enough effect; inconclusive means small, poorly fitted or top-dose-only effect, or another doubt; inactive means no such curve, though single readings can be large; an effect the other way counts as inactive or inconclusive.

SMILES | Gal4-VP16 FLuc | IL1B secr inh | RORgamma inh | LDHA block | DT40 TDP1 CPT | TDP1 cell noCPT
C=CCn1c2ccccc2c(=O)c2cc(C#Cc3cc(OC)cc(OC)c3)ccc21 | nt | i | nt | i | 16µM | ?
Cc1nc2ccc(S(=O)(=O)N(CC(=O)N3CCOCC3)Cc3ccccc3)cc2s1 | nt | nt | nt | i | nt | nt
Cc1ccc(CNC(=O)c2nc(S(=O)(=O)Cc3ccc(C)cc3)ncc2Cl)cc1 | nt | nt | nt | i | 5.8µM | 3.3µM
CC(C)c1ccc(Nc2ncnc3c2nc2n3CCCC2)cc1 | nt | nt | nt | i | ? | ?
CCn1cc2nc(SCC(=O)N3CCCC3)n(Cc3ccccc3)c(=O)c2n1 | nt | nt | nt | i | nt | nt
N=c1c2c(-c3ccccc3)c(-c3ccccc3)n(Cc3ccco3)c2ncn1Cc1ccccc1 | ? | i | ? | i | i | i
O=C(NCCCN1CCOCC1)c1ccc2c(c1)N(Cc1c(F)cccc1Cl)C(=O)c1ccccc1S2 | i | -52 | ? | i | ? | ?
CCC(C)NC(=O)c1ccc2nc(Cc3ccccc3)oc2c1 (stereo not drawn) | nt | nt | nt | i | ? | 15µM
CCC(=O)N1c2ccccc2CC1C(=O)NCCN1CCN(c2cccc(C)c2C)CC1 (stereo not drawn) | nt | nt | nt | i | 23µM | ?
Cc1nn(C(=O)c2ccccc2)c(C)c1Sc1ccc(Cl)cc1 | nt | nt | nt | i | ? | 8.2µM
COc1ccc(CNC(=O)C2CCN(S(=O)(=O)c3cccnc3)CC2)cc1 | i | i | i | i | i | i
Cc1onc(C(=O)NN)c1-c1csc(COc2ccc(Cl)cc2)n1 | i | i | i | i | 21µM | 15µM
CCCCC[C@H](C)N1C[C@H](COCc2ccccc2)Oc2cc(N3CC[C@@H](O)C3)ccc2S1(=O)=O | nt | i | nt | i | ? | ?
COc1cccc(NC(=O)COc2ccc3c(=O)c(Oc4ccc(F)cc4)coc3c2)c1 | nt | nt | nt | i | nt | nt
COP(=O)(CN(Cc1ccccc1)C(=S)Nc1c(C)cccc1C)OC | i | i | i | i | i | i
CCCCCNCc1ccc(C)s1 | nt | nt | nt | i | nt | nt
CCOC(=O)C(NC(=O)CC)C(OC(=O)CC)c1ccccc1 (stereo not drawn) | nt | nt | nt | i | nt | nt
N#Cc1ccc2sn(-c3ccccc3)c(=O)c2c1 | nt | i | nt | i | 3.66µM | 4.61µM
C/C(=N\O)C(C)N(O)C(C)/C(C)=N/O (stereo not drawn) | nt | nt | nt | i | nt | nt
CC1(C)Cc2c(sc3c2c(=N)n(Cc2ccco2)c(=O)n3CC(=O)Nc2ccc(Cl)cc2)CO1 | i | -80 | i | i | ? | ?
Cc1ccc(NC(=O)CNC(=O)CC23CC4CC(CC(C4)C2)C3)c(O)c1 | nt | -52.3 | nt | i | i | i
CC(c1n[nH]c(=S)n1Cc1ccccc1)N(C)C (stereo not drawn) | ? | i | 1.8µM | i | ? | ?
CCCOc1cccc(C(=O)N(Cc2ccccc2)C2CCS(=O)(=O)C2)c1 (stereo not drawn) | i | i | i | i | i | ?
C=C1N(C)c2cc([N+](=O)[O-])c(N)cc2C1(C)C | i | -53.2 | i | i | i | i
CCn1cc(C(=O)NCc2ccc3c(c2)OCO3)c(=O)c2cc(F)c(N3CCN(C)CC3)cc21 | i | i | i | i | ? | ?
SMILES | Gal4-VP16 FLuc | IL1B secr inh | RORgamma inh | LDHA block | DT40 TDP1 CPT | TDP1 cell noCPT
Cc1ccc(C)n1-c1c(C(=O)NCCCN2CCN(c3ccc(F)cc3)CC2)sc2ncccc12 | nt | nt | nt | i | 21µM | ?
CCN(CC)c1ccc(NC(=O)c2ccco2)c(C)c1 | i | i | i | i | ? | ?
Cc1ccc2nc(N3CCN(CCO)CC3)nc(-c3ccccc3)c2c1 | i | ? | i | i | ? | ?
COCCCNC(=S)N/N=C/c1ccc(OC)cc1 | ? | nt | 5.6µM | i | i | i
COc1ccc(CNC(=O)c2ccc3nc(CCc4ccccc4)oc3c2)cc1OC | nt | nt | nt | i | 18µM | 16µM
COc1ccccc1-n1c(-c2ccccc2)c[nH]c1=S | ? | i | 2.82µM | i | 18.4µM | 16.4µM
Nc1cc(=O)[nH]c(SCc2ccc(Cl)cc2)n1 | i | i | i | i | i | i
COc1ccc(NC(=O)CN(C)C(=O)c2ccccc2SCC(=O)N2CCCC2)cc1 | nt | i | nt | i | i | i
Cc1c(C(=O)Nc2ccccc2Cl)oc2ccc(S(=O)(=O)N3CCCCCC3)cc12 | nt | nt | nt | i | 5.8µM | 13µM
Cc1ccc(C(=O)Nc2nc(=O)n(C(=O)c3ccccc3C)s2)cc1 | i | -65 | i | i | 12µM | 13µM
O=C(c1ccc2ccccc2c1)N1CCN(S(=O)(=O)/C=C/c2ccccc2)CC1 | i | i | i | i | 16µM | 26µM
COc1cc(-c2nnc(SCC(=O)NC3CCCc4ccccc43)o2)cc(OC)c1OC (stereo not drawn) | nt | nt | nt | i | nt | nt
COc1ccc(N2CCN(Cc3cccn3-c3nnc(N4CCN(C5CCCCC5)CC4)s3)CC2)cc1 | nt | nt | nt | i | 21µM | 21µM
COc1ccc(/C=N/N(Cc2ccccc2)c2ccccc2)cc1O | i | -86 | i | i | ? | ?
CC(C)CC(=O)Nc1nc2c(s1)C(=O)CC(C)(C)C2 | nt | nt | nt | i | nt | nt
N#Cc1nc(-c2cccc3ccccc23)oc1NCCCn1ccnc1 | nt | nt | nt | i | nt | nt
O=c1cc(C(F)(F)F)[nH]c2ccccc12 | i | i | i | i | ? | 20.6µM
COc1ccc(NC(=O)c2cc3c(OC)cc(OC)c(OC)c3[nH]2)cc1 | nt | nt | nt | i | nt | nt
c1ccc(OCCCn2ccnc2)cc1 | i | i | i | i | i | i
COC(=O)c1ccc(-c2csc(NC(=O)c3c(C)noc3C)n2)cc1 | nt | i | nt | i | 16.4µM | 20.6µM
COc1ccc(S(=O)(=O)N2CCCC2)cc1-c1nc(C(C)C)no1 | nt | nt | nt | i | nt | nt
COc1cc(-c2nc3ccc4ccccc4c3c3c2CCC3)cc(OC)c1OC | 22µM | i | 5.6µM | i | ? | ?
CCC(=O)NC(=S)NNC(=O)c1ccccc1[N+](=O)[O-] | i | i | 18µM | i | i | i
COC(=O)c1ccc(C2C(C#N)=C(N)Oc3n[nH]c(-c4ccc(OC)cc4)c32)cc1 (stereo not drawn) | nt | nt | nt | i | nt | nt
Cc1ccc2cc(CN(Cc3ccco3)C(=S)NCC3CCCO3)c(=O)[nH]c2c1C (stereo not drawn) | i | i | i | i | 18.4µM | 25.9µM
O=C(N/N=C/c1cccs1)/C(=C/c1ccccc1)NC(=O)c1ccccc1 | ? | i | 11.2µM | i | i | i
Cc1ccc2c(Cl)cc(Cl)c(OCC(=O)NC(=O)NCc3ccco3)c2n1 | i | i | 10µM | i | ? | ?
